# Laboratory results: PubChem BioAssay AID492998 (Southern Research Specialized Biocontainment Screening …, 2010)
# The whole screen tested about 2,300 compounds, of which about 550 (24%) were called active. The rule behind the calls is not given here. Not all results are given here. Entries with a potency or affinity are not part of this list.
# Experiment: Vero E6 cell cytotoxicity, dose response, cytotoxicity control for non-replicating M. tuberculosis project, secondary assay (AID 492998)
# Settings: series mostly up to 20 µM
row,SMILES,outcome
1,CC1CCC/C(=C\Nc2ccc(C(=O)O)c(O)c2)C1=O (centres undefined),inactive
2,Oc1ccccc1Nc1nc(NCC2CCCO2)c2ccccc2n1 (centres undefined),inactive
3,CCSc1nsc(NC(=O)Nc2ccc(F)cc2F)n1,inactive
4,Clc1ccc(OCCCCN2CCc3ccccc3C2)cc1,inactive
5,COc1ccc(CCNc2cc(-c3ccccc3)nc3ncnn23)cc1,inactive
6,COc1ccc(CC(=O)Nc2nccs2)cc1OC,inactive
7,CCOC(=O)Cn1c(C)c(Br)c(=O)c2cccc(C)c21,inactive
8,FC(F)(F)c1nc(SCc2ccc(Cl)cc2Cl)n[nH]1,inactive
9,CC1CCCN(CCC(=O)c2ccc(Br)cc2)C1 (centres undefined),inactive
10,CNc1nnc(Sc2ncccc2[N+](=O)[O-])s1,inactive
11,CN(CC(=O)Nc1ccc(C#N)cc1)Cc1ccc(Cl)c(Cl)c1,inactive
12,COC(=O)COc1ccc2c(=O)c(Oc3ccccc3)c(C)oc2c1,inactive
13,Cc1nn(C)cc1/C=N/NC(=O)c1sc2ccccc2c1Cl,inactive
14,Cc1ccc(C(=O)N/N=C/c2cccc3ccccc23)cn1,inactive
15,Cc1[nH]nc2c1C(c1ccc(OC(=O)c3ccco3)cc1)C(C#N)=C(N)O2 (centres undefined),inactive
16,CCC(=O)c1ccc(OCC(=O)OCC(=O)N2CCc3ccccc3C2)cc1,inactive
17,O=C1NC(=O)C(=Cc2ccc(Oc3ccc([N+](=O)[O-])cc3)cc2)C(=O)N1,inactive
18,COc1ccc(/C(=N/O)C(C)(C)NO)cc1,inactive
19,CO/N=C/CC(=O)c1ccc(OC)cc1,inactive
20,C/C(=N/Nc1ccnc2cc(Cl)ccc12)c1ccc(N)cc1,inactive
21,CCC(C)(C)c1ccc(OCC(=O)Nc2ccncc2)cc1,inactive

row,SMILES,outcome
1,O=C(Nc1nnc(-c2ccc(Cl)cc2)o1)C1=COCCO1,inactive
2,O=C(Nc1nnc(-c2ccc(Cl)cc2)o1)c1nc2ccccc2s1,inactive
3,O=C(Nc1nnc(-c2ccc(Cl)cc2)o1)c1cccc(N2C(=O)CCC2=O)c1,inactive
4,O=C(COc1ccccc1)Nc1nnc(-c2ccc(Cl)cc2)o1,inactive
5,COC(=O)COc1cccc(/C=N/NC(=O)CCSc2ccccc2)c1,inactive
6,Cc1ccc(-c2cc(C(F)(F)F)n3nc(C(=O)NCCCn4ccnc4)cc3n2)cc1C,inactive
7,CCc1cc2c(=O)n(C(C)C(=O)OC3CCCCC3)cnc2s1 (centres undefined),inactive
8,CCCCn1c(O)c(/C=C2/C=CC=N2)c(=O)[nH]c1=O,inactive
9,N=C1/C(=C\c2coc3ccccc3c2=O)C(=O)N=C2SC=CN12,inactive
10,CCOC(=O)C1CCN(c2nc3cc(OC)ccc3cc2C#N)CC1,inactive
11,COC(=O)c1cccc(NC(=O)COc2cccc([N+](=O)[O-])c2)c1,inactive
12,O=C(NNC1CC(=O)N(c2ccccc2)C1=O)c1ccco1 (centres undefined),inactive
13,COC(=O)c1ccc(Cn2cc(C(F)(F)F)cc([N+](=O)[O-])c2=O)cc1,inactive
14,O=C(CC1CCCCC1)NCc1ccccc1,inactive
15,Cc1nnc(N/N=C/c2ccc(-c3ccccc3F)o2)n1N,inactive
16,COC(=O)CCn1c(C)cc(C(=O)COc2ccccc2C(N)=O)c1C,inactive
17,Clc1ccc2c(N3CCCC3)ccnc2c1,inactive
18,Fc1ccc(-c2nn(-c3ccccc3)cc2CNCc2ccccc2)cc1,inactive
19,O=c1oc(-c2cccs2)nc2c1cnn2-c1ccccc1,inactive
20,CSc1ccccc1C(=O)NCc1ccc(S(N)(=O)=O)cc1,inactive
21,Cc1[nH]n(-c2ccccc2)c(=O)c1C=Nc1cnc2ccccc2c1,inactive

row,SMILES,outcome
1,O=C(COC(=O)c1ccccc1Cl)NCCC1=CCCCC1,inactive
2,CC(C)=CC1C(C(=O)Nc2ccc(Br)cn2)C1(C)C (centres undefined),inactive
3,O=C(NCCCN1CCOCC1)c1c(O)c2cc(Br)cc(Br)c2[nH]c1=O,inactive
4,COc1ccc(C(CCNCc2ccc(OC(C)C)cc2)C(C)C)cc1 (centres undefined),inactive
5,COc1ccc(C(C)NC(=O)CCc2ccccc2)cc1 (centres undefined),inactive
6,CCOC(=O)CN1NC2(CCC(C)CC2)NC1=S (centres undefined),inactive
7,COc1ccc(COC(=O)CCNC(=O)c2ccc(Cl)cc2)cc1,inactive
8,COc1ccc(-c2[nH]ncc2CN2CCCCCCC2)c(OC)c1,inactive
9,Sc1oc(-c2ccccc2)cc1C=Nc1ccccc1,inactive
10,CCOC(=O)c1c(-c2ccccc2)csc1NC(=O)CCN1CCOCC1,inactive
11,CN1c2ccsc2/C(=N/Nc2ccccc2)CS1(=O)=O,inactive
12,CCOC(=O)CNC(=O)CNC(=O)c1nn(-c2ccc(OC)c(Cl)c2)c(=O)c2ccccc12,inactive
13,O=C(O)c1ccccc1C(=O)NNc1ccc(F)cc1,inactive
14,CCOC(=O)c1ccc(NC2=CC(=O)C(=O)c3ccccc32)cc1,inactive
15,CCOC(=O)COc1cc(O)c2c(=O)cc(-c3ccccc3)oc2c1,inactive
16,CCOC(=O)CCNC(=O)c1ccc2nc(C3CCCCC3)oc2c1,inactive
17,O=C(Nc1ccc(Cl)cn1)C1COc2ccccc2O1 (centres undefined),inactive
18,COC(=O)COc1ccc2cc(-c3ccc(OC)cc3)c(=O)oc2c1,inactive
19,COC(=O)CN(C#N)c1nc(N(C)C)nc(N(C)C)n1,inactive
20,CC(/C=C/c1ccccc1F)=N\NC(=O)c1ccccc1,inactive
21,Cc1ccc(NC(=S)C2=C(O)c3sccc3N(C)S2(=O)=O)cc1,inactive

row,SMILES,outcome
1,Cc1ccc(OCC(=O)N2CCCc3ccccc32)cc1,inactive
2,Cc1ccc(NC(=O)CO/N=C/c2ccc(N(C)C)cc2)cc1,inactive
3,Cc1ccc(C(=O)C=CNNC(=O)c2ccccc2)cc1,inactive
4,COc1ccc(C(=O)C=CNNC(=O)c2ccc(Cl)cc2)cc1,inactive
5,O=C(COc1ccc(F)cc1)Nc1ccc2c(c1)OCCO2,inactive
6,Cc1ccc(-n2cc(CNCCn3nc(C)cc3C)c(-c3ccc(F)cc3)n2)cc1,inactive
7,Cc1ccc(-n2cc(CNCCc3cscn3)c(-c3ccc(F)cc3)n2)cc1,inactive
8,COc1ccc(OCc2n[nH]c(=S)o2)cc1,inactive
9,Cc1cccc(NC(=O)CO/N=C/c2ccc3c(c2)OCO3)c1,inactive
10,CCc1nnc(NC(=O)CN2CCN(Cc3ccc(F)cc3)CC2)s1,inactive
11,COC(=O)COc1ccc2c(=O)c(-c3ccccc3)coc2c1,inactive
12,c1ccc2cc(OCCCn3ccnc3)ccc2c1,inactive
13,C=CCc1cc(Cl)ccc1OCCCn1ccnc1,inactive
14,CC(CN1CCOCC1)OC(=O)c1ccc2c(c1)OCCO2 (centres undefined),inactive
15,CC(NC(=O)OCc1ccccc1)c1ccccc1 (centres undefined),inactive
16,CC(CN1CCOCC1)OC(=O)c1ccc(Br)cc1 (centres undefined),inactive
17,COc1ccc(C(=O)CCN2CCCCCC2)cc1,inactive
18,Cc1ccc(NC(CC(=O)c2ccccc2)C(=O)O)cc1Cl (centres undefined),inactive
19,CCCCOc1ccc(NC(=O)CN2CCN(Cc3ccccc3)CC2)cc1,inactive
20,CC(C)COc1ccc(C(=O)CCN2CCCCC2)cc1,inactive
21,COc1ccc2cc(C(=O)NCc3ccccc3CN3CCCC3)ccc2c1,inactive
